Measurements reported in publication PMC12864922, “TDP-43 directly inhibits mRNA accumulation in neurites through modulation of mRNA stability”.
The full ranking holds about 9,900 sequences; the median of “r (bound/input frequency ratio)” is about 0.7, and the highest 2% start at about 6.5. The list comes from a sample in which the highest values are over-represented; it also holds similar and randomly drawn sequences.

B1: ENSMUSG00000031028.287|Tub (ssRNA)
RNA: GGGAGUUCUACAGUCCGACGAUCGCUUCGAUAUCCGCAUGCUAGGCUGGAUUGAUGUAAAUGGAAGUAGUACUUUAAGAAAGCUCUAGAUUUCCCAGGUUGGACACUCGACGAAAGGCACACCUGCUGCAGCAGGUUCUGACACACCUGAGCCAUACAUUGCCAUCAGAGAACCCUCAGCGAGGUAGCCUUUGUUUACAGUCUAGUUUCUAGAGGGCAGUAGGACUUCCAUGCUGGGGCUGGCCUAUCUCCUGAUGAAAGAUUACAGUGCCAUCUCCUUCCCAUAGUUCUGUGUCUGCCCUCCCUCUUGCGGUCGCACUAGUGUGGAAUUCUCGGGUGUCAAGG
B2: ENSMUSG00000029636.242|Wasf3 (ssRNA)
RNA: GGGAGUUCUACAGUCCGACGAUCGCUUCGAUAUCCGCAUGCUACAUUGUGUCAGUUGACAGGGAAUGCCUGUGGGAUAAUUAAAAAUGGUUUUUGCUCAUGAGUUUGGGAUGUCACCCAGCCGCCCACAUCGCCUGCUAUGUGUGUGGACGCCUGUCCGCUUGGCCAGCUAUCCUGUAACACCUGCCAGUAGUAGGUUUUCCUCAUGUCACUAUGACAGUGAAAGCCCAUGUGCAAGCCCCUCCCUACGCCCUGCUUUGGCGUGUGUCUGAGUGCUCUGUGCUGCGCCAUGGCCAUCCUGGAGCUCUUGCGGUCGCACUAGUGUGGAAUUCUCGGGUGUCAAGG
B3: ENSMUSG00000028439.73|Fam219a|190:194 (ssRNA)
RNA: GGGAGUUCUACAGUCCGACGAUCGCUUCGAUAUCCGCAUGCUAGUAAGCGUUGGGUGAAGGGAUCACAGGGCCGGAAGGUUGGCCCCAGCCAGUGAAGCCAUGAAUCCCCCCCAAGCCCGGCUUGGAAAGGAAGGAAAGGGGUUUUGAGAAGAAAAGGAUCCAAGCAAUGGGGGCAGUUCUCACACCUCAGAGCCCCUCUCCCCAAACCCUGUGCCAGCCCAUAUACCUAUUACACAUUUCCCCUCAUCUCCAGAUGGGAAGCCUGGCAGCGCUGUCCAAAGGGAUACUGUCUCUCCAUUAGACUCUUGCGGUCGCACUAGUGUGGAAUUCUCGGGUGUCAAGG
B4: ENSMUSG00000028439.184|Fam219a (ssRNA)
RNA: GGGAGUUCUACAGUCCGACGAUCGCUUCGAUAUCCGCAUGCUAUGUGCGUGUGUGUAUGUGUGUGCGUGUGUGUGUGUGUGUGUUGUACCCGAGUGUGUGUUGAGCCUAUCUGUCCAGGGAACCAGAUUGGUGUCCGAGAUGAGGAAAUGGCUGUGGCCUGGGAAAUCAGUGAGAGGCCGCUUGGGAAUGAGAAUGCAGUGGACUGAAAGCACAGCCUGGCCAUCUGGAACCUGGGUUCUGGUCCCAGCCUCGGCAUUCUCCCUGAGCUCCUAAGCAAUUCCCAGGCUUCUCUAGGGCUUCAGCUCUUGCGGUCGCACUAGUGUGGAAUUCUCGGGUGUCAAGG
B5: ENSMUSG00000028439.188|Fam219a (ssRNA)
RNA: GGGAGUUCUACAGUCCGACGAUCGCUUCGAUAUCCGCAUGCUAUGUGUGUGUGUGUGUGUUGUACCCGAGUGUGUGUUGAGCCUAUCUGUCCAGGGAACCAGAUUGGUGUCCGAGAUGAGGAAAUGGCUGUGGCCUGGGAAAUCAGUGAGAGGCCGCUUGGGAAUGAGAAUGCAGUGGACUGAAAGCACAGCCUGGCCAUCUGGAACCUGGGUUCUGGUCCCAGCCUCGGCAUUCUCCCUGAGCUCCUAAGCAAUUCCCAGGCUUCUCUAGGGCUUCAGUUCUCACAACUGGAAAAUAAAGAGCUCUUGCGGUCGCACUAGUGUGGAAUUCUCGGGUGUCAAGG
B6: ENSMUSG00000061578.501|Ksr2|23:28;195:201 (ssRNA)
RNA: GGGAGUUCUACAGUCCGACGAUCGCUUCGAUAUCCGCAUGCUACUCCCAAGUGCUGGGAUUAAAGCACACAACCACCAUUGCAAUCUUGAACUCUUGACCAAUAGAAAUCCUAGACUAGUGUUGCUAGGCAACUGACUGUAUUCAGGACACCCAGGGUGGGAGGUGGAUGGAGCUCUUGCCUAACACACACCAAGCCCCAAGUUCCAUCCCCAGUCCCACACAAACCAGAUAUGAUGCACACACCCUAUGUCCCCCACACACGAGAGAGCUGGAGGCAGGAGGAUCAGAAGUUCAGGGCCAUCCUCUUGCGGUCGCACUAGUGUGGAAUUCUCGGGUGUCAAGG
B7: ENSMUSG00000028439.184|Fam219a|6:22;24:41;51:58 (ssRNA)
RNA: GGGAGUUCUACAGUCCGACGAUCGCUUCGAUAUCCGCAUGCUAUGUGCCACACACAUACACACACCCACACACACACACACACAUGUACCCGACACACACAUGAGCCUAUCUGUCCAGGGAACCAGAUUGGUGUCCGAGAUGAGGAAAUGGCUGUGGCCUGGGAAAUCAGUGAGAGGCCGCUUGGGAAUGAGAAUGCAGUGGACUGAAAGCACAGCCUGGCCAUCUGGAACCUGGGUUCUGGUCCCAGCCUCGGCAUUCUCCCUGAGCUCCUAAGCAAUUCCCAGGCUUCUCUAGGGCUUCAGCUCUUGCGGUCGCACUAGUGUGGAAUUCUCGGGUGUCAAGG
B8: ENSMUSG00000061578.500|Ksr2|29:34;201:207 (ssRNA)
RNA: GGGAGUUCUACAGUCCGACGAUCGCUUCGAUAUCCGCAUGCUACUCUGCCUCCCAAGUGCUGGGAUUAAAGCACACAACCACCAUUGCAAUCUUGAACUCUUGACCAAUAGAAAUCCUAGACUAGUGUUGCUAGGCAACUGACUGUAUUCAGGACACCCAGGGUGGGAGGUGGAUGGAGCUCUUGCCUAACACACACCAAGCCCCAAGUUCCAUCCCCAGUCCCACACAAACCAGAUAUGAUGCACACACCCUAUGUCCCCCACACACGAGAGAGCUGGAGGCAGGAGGAUCAGAAGUUCAGGCUCUUGCGGUCGCACUAGUGUGGAAUUCUCGGGUGUCAAGG
B9: ENSMUSG00000061578.502|Ksr2|17:22;189:195 (ssRNA)
RNA: GGGAGUUCUACAGUCCGACGAUCGCUUCGAUAUCCGCAUGCUAAGUGCUGGGAUUAAAGCACACAACCACCAUUGCAAUCUUGAACUCUUGACCAAUAGAAAUCCUAGACUAGUGUUGCUAGGCAACUGACUGUAUUCAGGACACCCAGGGUGGGAGGUGGAUGGAGCUCUUGCCUAACACACACCAAGCCCCAAGUUCCAUCCCCAGUCCCACACAAACCAGAUAUGAUGCACACACCCUAUGUCCCCCACACACGAGAGAGCUGGAGGCAGGAGGAUCAGAAGUUCAGGGCCAUCCUUAAUCUCUUGCGGUCGCACUAGUGUGGAAUUCUCGGGUGUCAAGG
B10: ENSMUSG00000028439.189|Fam219a (ssRNA)
RNA: GGGAGUUCUACAGUCCGACGAUCGCUUCGAUAUCCGCAUGCUAUGUGUGUGUGUUGUACCCGAGUGUGUGUUGAGCCUAUCUGUCCAGGGAACCAGAUUGGUGUCCGAGAUGAGGAAAUGGCUGUGGCCUGGGAAAUCAGUGAGAGGCCGCUUGGGAAUGAGAAUGCAGUGGACUGAAAGCACAGCCUGGCCAUCUGGAACCUGGGUUCUGGUCCCAGCCUCGGCAUUCUCCCUGAGCUCCUAAGCAAUUCCCAGGCUUCUCUAGGGCUUCAGUUCUCACAACUGGAAAAUAAAGAGUAGCUGCUCUUGCGGUCGCACUAGUGUGGAAUUCUCGGGUGUCAAGG
B11: ENSMUSG00000028439.185|Fam219a (ssRNA)
RNA: GGGAGUUCUACAGUCCGACGAUCGCUUCGAUAUCCGCAUGCUAUGUGUGUAUGUGUGUGCGUGUGUGUGUGUGUGUGUUGUACCCGAGUGUGUGUUGAGCCUAUCUGUCCAGGGAACCAGAUUGGUGUCCGAGAUGAGGAAAUGGCUGUGGCCUGGGAAAUCAGUGAGAGGCCGCUUGGGAAUGAGAAUGCAGUGGACUGAAAGCACAGCCUGGCCAUCUGGAACCUGGGUUCUGGUCCCAGCCUCGGCAUUCUCCCUGAGCUCCUAAGCAAUUCCCAGGCUUCUCUAGGGCUUCAGUUCUCACUCUUGCGGUCGCACUAGUGUGGAAUUCUCGGGUGUCAAGG
B12: ENSMUSG00000028439.186|Fam219a (ssRNA)
RNA: GGGAGUUCUACAGUCCGACGAUCGCUUCGAUAUCCGCAUGCUAUAUGUGUGUGCGUGUGUGUGUGUGUGUGUUGUACCCGAGUGUGUGUUGAGCCUAUCUGUCCAGGGAACCAGAUUGGUGUCCGAGAUGAGGAAAUGGCUGUGGCCUGGGAAAUCAGUGAGAGGCCGCUUGGGAAUGAGAAUGCAGUGGACUGAAAGCACAGCCUGGCCAUCUGGAACCUGGGUUCUGGUCCCAGCCUCGGCAUUCUCCCUGAGCUCCUAAGCAAUUCCCAGGCUUCUCUAGGGCUUCAGUUCUCACAACUGCUCUUGCGGUCGCACUAGUGUGGAAUUCUCGGGUGUCAAGG
B13: ENSMUSG00000028439.185|Fam219a|1:16;18:35;45:52 (ssRNA)
RNA: GGGAGUUCUACAGUCCGACGAUCGCUUCGAUAUCCGCAUGCUAACACACAUACACACACCCACACACACACACACACAUGUACCCGACACACACAUGAGCCUAUCUGUCCAGGGAACCAGAUUGGUGUCCGAGAUGAGGAAAUGGCUGUGGCCUGGGAAAUCAGUGAGAGGCCGCUUGGGAAUGAGAAUGCAGUGGACUGAAAGCACAGCCUGGCCAUCUGGAACCUGGGUUCUGGUCCCAGCCUCGGCAUUCUCCCUGAGCUCCUAAGCAAUUCCCAGGCUUCUCUAGGGCUUCAGUUCUCACUCUUGCGGUCGCACUAGUGUGGAAUUCUCGGGUGUCAAGG
B14: ENSMUSG00000028439.187|Fam219a (ssRNA)
RNA: GGGAGUUCUACAGUCCGACGAUCGCUUCGAUAUCCGCAUGCUAUGUGCGUGUGUGUGUGUGUGUGUUGUACCCGAGUGUGUGUUGAGCCUAUCUGUCCAGGGAACCAGAUUGGUGUCCGAGAUGAGGAAAUGGCUGUGGCCUGGGAAAUCAGUGAGAGGCCGCUUGGGAAUGAGAAUGCAGUGGACUGAAAGCACAGCCUGGCCAUCUGGAACCUGGGUUCUGGUCCCAGCCUCGGCAUUCUCCCUGAGCUCCUAAGCAAUUCCCAGGCUUCUCUAGGGCUUCAGUUCUCACAACUGGAAAAUCUCUUGCGGUCGCACUAGUGUGGAAUUCUCGGGUGUCAAGG
B15: ENSMUSG00000028439.187|Fam219a|6:23;33:40 (ssRNA)
RNA: GGGAGUUCUACAGUCCGACGAUCGCUUCGAUAUCCGCAUGCUAUGUGCCACACACACACACACACAUGUACCCGACACACACAUGAGCCUAUCUGUCCAGGGAACCAGAUUGGUGUCCGAGAUGAGGAAAUGGCUGUGGCCUGGGAAAUCAGUGAGAGGCCGCUUGGGAAUGAGAAUGCAGUGGACUGAAAGCACAGCCUGGCCAUCUGGAACCUGGGUUCUGGUCCCAGCCUCGGCAUUCUCCCUGAGCUCCUAAGCAAUUCCCAGGCUUCUCUAGGGCUUCAGUUCUCACAACUGGAAAAUCUCUUGCGGUCGCACUAGUGUGGAAUUCUCGGGUGUCAAGG

These binders were tested against TDP-43 (Homo sapiens, UniProt Q13148 1-414) (assay: RNA Bind-n-Seq with designed 260-mer pool; 25 mM Tris-HCl, 150 mM KCl, 3 mM MgCl2, BSA (printed 500 mg/mL), 20 units/mL SUPERase IN; pH not stated; 500 nM RNA pool, 1 h, 4 C; TDP-43 5, 50, 500 nM; high values mean tight binding). Settings: protein: recombinant; tags: SBP (GST cleaved off with PreScission; pGEX-GST-SBP).
Method in brief: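 In 25 mM Tris-HCl, 150 mM KCl, 3 mM MgCl2, BSA and SUPERase IN, 500 nM of an in vitro-transcribed 260-nt 3′ UTR oligo pool was incubated for 1 h at 4 °C with SBP-tagged TDP-43 (5, 50 or 500 nM) captured on streptavidin beads. RNA remaining after washes was biotin-eluted, reverse transcribed, PCR-amplified and sequenced. Binding, R, is the bound-sample abundance of each oligo, normalized to mapped reads, divided by its abundance in input. Each duplicate used a separate, independent protein batch.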

TDP-43, sequence (Q13148 whole entry): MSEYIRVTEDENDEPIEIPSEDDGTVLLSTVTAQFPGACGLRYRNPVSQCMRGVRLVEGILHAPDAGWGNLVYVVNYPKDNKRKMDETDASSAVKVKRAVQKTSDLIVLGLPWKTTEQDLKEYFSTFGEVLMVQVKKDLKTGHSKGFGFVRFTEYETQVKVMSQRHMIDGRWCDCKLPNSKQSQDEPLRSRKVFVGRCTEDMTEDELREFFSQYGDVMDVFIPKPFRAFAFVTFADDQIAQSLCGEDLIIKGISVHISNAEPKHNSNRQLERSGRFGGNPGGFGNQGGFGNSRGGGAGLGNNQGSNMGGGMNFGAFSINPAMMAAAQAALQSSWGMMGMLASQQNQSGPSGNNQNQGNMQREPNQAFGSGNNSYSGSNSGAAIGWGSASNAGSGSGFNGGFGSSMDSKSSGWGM

| Binder | binding signal |
| --- | --- |
| B1 | 0.856 R (bound/input frequency ratio) |
| B2 | 0.663 R (bound/input frequency ratio) |
| B3 | 0.449 R (bound/input frequency ratio) |
| B4 | 7.33 R (bound/input frequency ratio) |
| B5 | 4.17 R (bound/input frequency ratio) |
| B6 | 6.59 R (bound/input frequency ratio) |
| B7 | 2.43 R (bound/input frequency ratio) |
| B8 | 3.25 R (bound/input frequency ratio) |
| B9 | 3.46 R (bound/input frequency ratio) |
| B10 | 1.86 R (bound/input frequency ratio) |
| B11 | 7.73 R (bound/input frequency ratio) |
| B12 | 6.13 R (bound/input frequency ratio) |
| B13 | 2.5 R (bound/input frequency ratio) |
| B14 | 6.68 R (bound/input frequency ratio) |
| B15 | 1.44 R (bound/input frequency ratio) |
